# Test results from publication PMC12136788.
# Substitutions are numbered along the chain they refer to. In all, about 24,000 sequences were measured (“enrichment r”: median about 0.99, highest 2% from about 3.7 on). For the sample, the highest values were picked, then their nearest neighbours and some sequences at random.
# T1: UNK ZnF1-3 (human, UniProt Q9C0B0 31-174)
# T1 sequence: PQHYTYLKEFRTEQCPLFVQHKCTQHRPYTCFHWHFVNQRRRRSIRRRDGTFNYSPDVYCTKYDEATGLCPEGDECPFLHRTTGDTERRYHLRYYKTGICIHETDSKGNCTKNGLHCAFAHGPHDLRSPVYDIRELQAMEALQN
# B1: chr2:217001844:217001845:+_ENSG00000079246_ENST00000392132|hu_hu|hu_hu_hu_mus_False|98_108 (ssRNA)
# RNA: GGGAGUUCUACAGUCCGACGAUCACCGACUUGAGGAUUAGCUCUUUUGUCAUAAGCAUAUCGGACGAUGGCGACCAUGUUUAACUCAUCCAAAGCAUGAACGAGAGAGGAAAGGGCAACAGCUGCCGCCUCAUCAUCCUUUGCCAACAGAGGAUUGAGCAUCA
# B2: chrX:132781199:132781200:+_ENSMUSG00000042712_ENSMUST00000048687|mus_hu|FALSE|FALSE (ssRNA)
# RNA: GGGAGUUCUACAGUCCGACGAUCUGCUAAUAAAAAGCAAGCUAUAUGGUAUUGUUAAUAUCAGAUAAAAAUCAAGGUAAACUACAUUAAAUAGGGGUAAGGAUGGUUUCGAUUAACCUUCCAACGCAUCACUAUAAGUUUGUUCAACAGAGGAUUGAGCAUCA
# B3: chrX:132781199:132781200:+_ENSMUSG00000042712_ENSMUST00000048687|mus_hu|motif|central (ssRNA)
# RNA: B2 RNA with U82G, A83G
# B4: chr15:90999404:90999405:+_ENSG00000140575_ENST00000268182|hu_hu|FALSE|FALSE (ssRNA)
# RNA: GGGAGUUCUACAGUCCGACGAUCCUGCAGAGUCUUUUGGGCAUCACCUUCAUCCAGGGCUUCAUUAAUUAAACCAAUGGCUAAAAUCCUCUCAUGUUCCUCUUGCACCACCAGGUUCACAUGGUCCACGCAAGCUUGGAUAUCCAACAGAGGAUUGAGCAUCA
# B5: chr7:34932688:34932689:-_ENSMUSG00000052997_ENSMUST00000102746|mus_mus|FALSE|FALSE (ssRNA)
# RNA: GGGAGUUCUACAGUCCGACGAUCCAAGAGCUUCUUUCUUGGGUUUGGCUGCUUAUUCAAAAAAAUAGUUCUACACUGGUCUAUUUUUCCAGAUAAAAUCUUUAAUCCUUCCAACACUAUCAAGCCGGCGAUCACUGCAUUAGUCAACAGAGGAUUGAGCAUCA
# B6: 31404426_31405736_1086_CDS_ENSG00000196792_ENST00000355683|human|control|control (ssRNA)
# RNA: GGGAGUUCUACAGUCCGACGAUCAGUCACUAAAAAAUCAAAUUCUUUCAGUGCUUCCUCAGUAUCAGGAUCGUCAGUUAGGUCAGCAGCUAAACCUUCAUUACCUAUUUUAUGUUUAUUCAUCCGAUGUUUGUCUUUUCCUUCCAACAGAGGAUUGAGCAUCA
# B7: 126502921_126503041_1455_ncRNA_ENSMUSG00000006728_ENSMUST00000140254|mouse|control|control (ssRNA)
# RNA: GGGAGUUCUACAGUCCGACGAUCUGGUCGGCUUCAGAGUUUCCACAGAAGAGAGGCCUAAGGCAGAAAAAGACUCAAAGUAUGUGUUAUAUCAAAAAUAGGGGAGUGGGGGCUGGAGAGACGGCUCAGCAGAUAAGACUGCUCCAACAGAGGAUUGAGCAUCA
# Molecular target: T1, UNK ZnF1-3
# Test: nsRBNS (natural sequence RNA bind-n-seq); RBNS binding buffer (assumed for nsRBNS): 25 mM Tris pH 7.5, 150 mM KCl, 3 mM MgCl2, 0.01% Triton X-100, 500 ug/ml BSA, 20 U/ml SUPERase-In, 4 C; UNK is unkempt and MSI1 is Musashi-1; names of the RNAs are library labels; protein concentration not given here; high values mean tight binding
row,Binder,binding signal [enrichment R]
1,B1,2.19
2,B2,5.13
3,B3,5.74
4,B4,1.38
5,B5,1.12
6,B6,0.927
7,B7,3.33
